{"source": "PubChem BioAssay (Tox21)", "note": "Values joined by “and” are separate entries in the source; they are usually repeats but may differ in a detail not shown here. Equal values may be shown once. Inconclusive results are not listed. A call without a number means that no potency is given here. Active and inactive are the calls of the source. Calls follow the shape of the dose curve; as a rule, active = well fitted cell-killing curve with a large enough effect in the repeat runs; inconclusive = weak or mixed curves, or effect the other way; inactive = flat fitted curve, though single readings scatter. Potency is read from the fitted curve at half-maximal effect.", "data": [{"assay": "Human pregnane X receptor (PXR) small molecule agonists, qHTS cell viability counter screen (AID 1346977); also: nearly all actives have a fitted effect of over 50% in size", "conditions": "PXR-Luc HepG2 viability, CellTiter-Fluor, 24 h; series mostly up to 92.4 µM; activity change, negative = cytotoxicity: at the top concentration", "source_text": "U.S. Tox21 Program National Center for Advancing Translational Sciences [NCATS] NIH Chemical Genomics Center [NCGC] U.S. Environmental Protection Agency [EPA] National Institutes of Environmental Health Sciences [NIEHS] National Toxicology Program [NTP] U.S. Food and Drug Administration [FDA] Tox21 Assay Overview: The human pregnane X receptor (hPXR) regulates the expression of several drug metabolizing enzymes and induction of these proteins is a major mechanism for developing drug resistance in cancer. One such key enzyme catalyzing the drug metabolism is cytochrome P450 3A4 (CYP3A4). Changes in CYP3A4 expression affect drug metabolism, thereby reducing the therapeutic efficacy and altering toxicological response to a drug and which finally causes adverse drug interaction. To screen Tox21 libraries for compounds that activate hPXR-mediated CYP3A4 gene expression, PXR-Luc HepG2 cells were used. Also cytotoxicity of the compounds was tested in parallel by measuring the cell viability using CellTiter-Fluor assay system in the same wells.\nTox21 Assay Protocol Summary: PXR-Luc HepG2 cells were dispensed at 2,000 per well in 5uL of assay medium containing 5% charcoal-stripped FBS into white solid bottom 1536-well plates (Corning Life Sciences, Corning, NY) using a Multidrop Combi (Thermo Scientific, Waltham, MA) dispenser. The assay plates were incubated at 37 C and 5% CO2 for 5hr, and then 23nL of compounds dissolved in DMSO and positive control were transferred using a Pintool station (Wako, San Diego, CA). The assay plates were incubated at 37C and 5% CO2 for 24hr. For cytotoxicity read, after 23hr incubation at 37C, 1uL CellTiter-Fluor reagent (Promega Corporation, Madison, WI) was added to each well of the assay plates using Flying Reagent Dispenser (FRD, Aurora Discovery, San Diego, CA). After 1hr incubation at 37C and 5% CO2, the fluorescence signal was quantified using a ViewLux plate reader (PerkinElmer, Shelton, CT).", "values": [{"compound": "C=C[C@H]1CN2CC[C@H]1C[C@@H]2[C@@H](O)c1ccnc2ccc(OC)cc12", "activity change, negative = cytotoxicity": "-25.4% [at 42.5 µM] (inactive)"}, {"compound": "C[C@]12CC[C@@H]3c4ccc(O)cc4CC[C@H]3[C@@H]1CC[C@@H]2O", "Potency": "inactive"}, {"compound": "Cc1ccc(S(=O)(=O)NCl)cc1", "Potency": "inactive"}, {"compound": "C[C@]12C=CC(=O)C=C1CC[C@H]1[C@@H]3C[C@@H](O)[C@](O)(C(=O)CO)[C@@]3(C)C[C@H](O)[C@@]12F", "Potency": "inactive"}, {"compound": "NCCN", "Potency": "inactive"}, {"compound": "COC(=O)C(C)Oc1ccc(Oc2ncc(C(F)(F)F)cc2Cl)cc1", "note": "(stereo not given)", "Potency": "inactive"}, {"compound": "CCC/C=C/C=O", "Potency": "inactive"}, {"compound": "CC[C@]12CCCN3CCc4c(n(c5ccccc45)[C@@](O)(C(=O)OC)C1)[C@@H]32", "activity change, negative = cytotoxicity": "-4.29% [at 42.5 µM] (inactive)"}, {"compound": "CCCCCCC(C)O", "note": "(stereo not given)", "Potency": "inactive"}, {"compound": "COC(=O)CC(=O)OC", "Potency": "inactive"}, {"compound": "CN1CCOCC1", "Potency": "inactive"}, {"compound": "CC1(C)OC(=O)NC1=O", "Potency": "inactive"}, {"compound": "C=CCNCC=C", "Potency": "inactive"}, {"compound": "CCCCCC=O", "Potency": "inactive"}, {"compound": "C[N+](C)(C)CCO", "Potency": "inactive"}, {"compound": "Cc1ccc(C(C)(C)C)c(O)c1", "Potency": "inactive"}, {"compound": "Oc1ccc(C(c2ccc(O)cc2)C(Cl)(Cl)Cl)cc1", "activity change, negative = cytotoxicity": "-34% (inactive)"}, {"compound": "CC(C)[N+](C)(CCOC(=O)C1c2ccccc2Oc2ccccc21)C(C)C", "Potency": "inactive"}, {"compound": "Oc1c(Cl)ccc(Cl)c1Cl", "Potency": "inactive"}, {"compound": "CC(=O)O[C@]1(C(C)=O)CC[C@H]2[C@@H]3C=C(C)C4=CC(=O)CC[C@]4(C)[C@H]3CC[C@@]21C", "activity change, negative = cytotoxicity": "-8.58% [at 42.5 µM] (inactive)"}, {"compound": "CNC[C@H](O)c1ccc(O)c(O)c1", "Potency": "inactive"}, {"compound": "CCCCCCCCCCC(CO)CCCCCCCC", "note": "(stereo not given)", "Potency": "inactive"}, {"compound": "CC(C)=CCO", "Potency": "inactive"}, {"compound": "OC[C@H]1O[C@@H]2O[C@H]3[C@H](O)[C@@H](O)[C@@H](O[C@H]4[C@H](O)[C@@H](O)[C@@H](O[C@H]5[C@H](O)[C@@H](O)[C@@H](O[C@H]6[C@H](O)[C@@H](O)[C@@H](O[C@H]7[C@H](O)[C@@H](O)[C@@H](O[C@H]1[C@H](O)[C@H]2O)O[C@@H]7CO)O[C@@H]6CO)O[C@@H]5CO)O[C@@H]4CO)O[C@@H]3CO", "activity change, negative = cytotoxicity": "2.36% (inactive)"}, {"compound": "O=C(O)CCCCCCCCCCCC(=O)O", "Potency": "inactive"}, {"compound": "FC(F)(F)C(Cl)Br", "note": "(stereo not given)", "Potency": "inactive"}, {"compound": "CCCCCCOCCOCCO", "Potency": "inactive"}, {"compound": "CC(=O)O[C@]1(C(C)=O)CC[C@H]2[C@@H]3C=C(Cl)C4=CC(=O)CC[C@]4(C)[C@H]3CC[C@@]21C", "activity change, negative = cytotoxicity": "-17.4% [at 42.5 µM] (inactive)"}, {"compound": "Cc1ccc(N)c([N+](=O)[O-])c1", "Potency": "inactive"}, {"compound": "O=S1(=O)CCCO1", "Potency": "inactive"}, {"compound": "NC[C@H](O)c1ccc(O)c(O)c1", "activity change, negative = cytotoxicity": "-18.4% [at 42.5 µM] (inactive)"}, {"compound": "Cc1ccc([N+](=O)[O-])c(C)c1", "Potency": "inactive"}, {"compound": "CCCCCCCCCCCCCO", "Potency": "inactive"}, {"compound": "CC(=O)Oc1ccc(C(c2ccc(OC(C)=O)cc2)c2ccccn2)cc1", "Potency": "inactive"}, {"compound": "CC/C(=C(/CC)c1ccc(O)cc1)c1ccc(O)cc1", "activity change, negative = cytotoxicity": "-23.8% [at 42.5 µM] (inactive)"}, {"compound": "O=C1CCc2ccccc2O1", "Potency": "inactive"}, {"compound": "C=CN1CCCC1=O", "Potency": "inactive"}, {"compound": "CC(C)(Oc1ccc(Cl)cc1)C(=O)O", "Potency": "inactive"}, {"compound": "[Na+]", "Potency": "inactive"}, {"compound": "CN(C)CCCN1c2ccccc2Sc2ccc(Cl)cc21", "Potency": "27.3 µM (active) and 26.6 µM (active)"}]}]}
